According to PubChem BioAssay AID651791 (National Center for Advancing Translational Sciences (NCATS), 2012):
Inconclusive results are not listed. Active and inactive are the calls of the source. Calls follow the shape of the dose curve; as a rule, active = well fitted inhibition curve with a large enough effect; inconclusive = small, poorly fitted or top-dose-only effect; inactive = no such curve, though single readings can be large or run the other way.

Test: InCell qHTS Assay for Inhibitors of the mTORC1 Signaling Pathway in MEF (Tsc2-/-, p53-/-) Cells: Hit Validation;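 also: phospho-S6 Ser235/236 signal normalized to propidium iodide cell count per well; nearly all actives have a fitted effect of over 75% in size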
Details: phospho-rpS6 immunofluorescence, 24 h; activity change, negative = inhibition: at 38.3 µM (top of the series)
Potency is read from the fitted curve at half-maximal effect.

Activity change, negative = inhibition, -14.3%:
CCN(CC)CC(C)CNC(=O)c1cc(-c2ccc(Br)s2)nc2ccccc12 (stereo not drawn)

Activity change, negative = inhibition, -7.96%:
COc1ccc(-c2ccc(CCC(=O)O)n2-c2ccccc2O)cc1

Activity change, negative = inhibition, -29.2%:
CN(C)c1ccc(NC(=O)Cn2cc(S(=O)(=O)Cc3ccccc3Cl)c3ccccc32)cc1

Activity change, negative = inhibition, -28.4%:
Cc1ccccc1S(=O)Cc1ccc(C(=O)N2CCN(c3cccc(C)c3C)CC2)o1 (stereo not drawn)

Activity change, negative = inhibition, -64.5%:
Cc1ccc(N(CC(O)Cn2c3ccccc3c3ccccc32)S(=O)(=O)c2ccc(F)cc2)cc1 (stereo not drawn)

Activity change, negative = inhibition, -100%:
Cc1cc(C)cc(OCC(=O)Nc2cccc(-c3nc4ccccc4[nH]3)c2)c1
Cc1ccc(C)c(CN2C(=O)C(=O)c3ccccc32)c1
O=C(CC(NCc1cccnc1)C(=O)O)Nc1ccc(O)cc1 (stereo not drawn)
CCOC(=O)N1CCN(Cc2nc3cc(NC(=O)c4ccccc4OC)ccc3n2C(C)C)CC1
CN(Cc1ccccc1)C(=O)CSc1c2c(nc3ccc(Cl)cc13)CCCC2
COc1ccc(S(=O)(=O)NCCc2csc3nc(-c4ccc(Cl)cc4)nn23)cc1C
Cc1ccc(-c2nnc(Nc3cccc(Cl)c3)c3ccccc23)cc1S(=O)(=O)N1CCN(C)CC1
CCCc1oc2ccc(NS(=O)(=O)c3ccc(OCC)cc3)cc2c1C(=O)OCC
Cc1cccc(CN2CCc3nc(N4CCN(c5ccccn5)CC4)ncc3C2)c1
COc1ccc(-c2nc(S(=O)(=O)c3ccc(Cl)cc3)c(N3CCCCCC3)o2)cc1
CCOC(=O)N1CCN(Cc2nc3cc(NC(=O)c4ccc(F)cc4)ccc3n2C(C)C)CC1
Cc1oc(-c2ccccc2F)nc1Cn1c(SCc2cccc(Cl)c2)nc2ccncc21
COc1cccc(-c2nc(SCC(=O)NCC3CCCO3)c(-c3ccc(F)cc3)[nH]2)c1 (stereo not drawn)
CC(C)Oc1ccc(CNC(=O)c2ccc3nc(SCc4ccc(F)cc4)n(C)c3c2)cc1
COc1cc(Br)ccc1C1C(C(=O)Nc2ccc(C)cc2C)=C(C)Nc2nnnn21 (stereo not drawn)
Cc1cccn2c(Nc3ccccc3)c(-c3cccs3)nc12
COc1cc(-c2ccno2)ccc1S(=O)(=O)N1CCN(c2cc(C)ccc2C)CC1
O=C(Cn1c(=O)c2cccn2c2ccccc21)NCc1ccccc1F
CCOc1ccc(-c2cnc(NCc3ccc(C(F)(F)F)cc3)n2C)cc1
CC(C)CCNC(=O)Nc1ccc2c(c1)N(C)C(=O)c1ccccc1S2
COc1ccc(Cn2c(C(=O)O)c(CNCc3ccc(SC)cc3)c3ccc(OC)cc32)cc1
CCOC(=O)c1[nH]c2ccccc2c1NC(=O)c1ccccc1OCC
Cc1ccc(C)c(NC(=O)Nc2cc3c(cc2N2CCCCC2)n(C)c(=O)n3C)c1

Activity change, negative = inhibition, -29.6%:
Cc1oc2ccc(O)c(CN3CCCC(C)C3)c2c1C(=O)Nc1ccccc1 (stereo not drawn)

Potency, active:
CCc1nnc(NC(=O)c2nc(S(=O)(=O)Cc3cccc(C)c3)ncc2Cl)s1 4.14 µM
Cc1ccc(NC(=O)c2nc(S(=O)(=O)Cc3cccc(C)c3)ncc2Cl)cc1 14.7 µM
CCCS(=O)(=O)c1ncc(Cl)c(C(=O)Nc2c(C(=O)Nc3ccccc3)oc3ccccc23)n1 2.33 µM
O=C(Cn1c(=O)n(Cc2ccc3c(c2)OCO3)c(=O)c2ccc(C(=O)NC3CCCCC3)cc21)Nc1ccccc1F 5.21 µM
CCC(=O)C1=C(c2ccc(Cl)cc2)N(C(=O)CC)n2c(C)nnc2S1 2.61 µM
CCCCS(=O)(=O)c1oc(-c2cccs2)nc1S(=O)(=O)c1ccccc1 1.47 µM
CCN1CCOC(=O)C1CC(=O)Nc1cc(C)ccc1OC (stereo not drawn) 13.1 µM
COc1ccc(OC)c(NC(=O)c2nc(S(=O)(=O)Cc3ccc(F)cc3)ncc2Cl)c1 2.61 µM
CC1=C(C(=O)Nc2ccc(C)cc2C)C(c2cc(Br)ccc2F)n2ncc(C(=O)Nc3ccc(C)cc3)c2N1 (stereo not drawn) 14.7 µM
